The text below walks through data of PubChem BioAssay (NCI).

Test systems include NCI-H23 lung; NCI-H226 lung; NCI-H322M lung; HOP-62 NSCLC; NCI-H460 lung; HOP-92 NSCLC; NCI-H522 lung; A549/ATCC NSCLC; 786-0 renal; COLO 205 colon; DU-145 prostate; K-562 leukemia; MALME-3M melanoma; MDA-MB-231 breast; RXF 393 renal; SF-268 CNS; SF-295 CNS; SF-539 CNS; UACC-257 melanoma; M14 melanoma.
Holding throughout (test): NCI-60 one-dose screen, 48 h (100 = growth as untreated, 0 = no growth, -100 = all killed)
Common to all, as to details: 10 µM unless noted

The structures appear in SMILES notation. The panel holds about 83,000 compounds, 20% with a hit somewhere; the sample as a whole holds those more often.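 Plates (96-well) were seeded with cells, treated with compound at one concentration, and incubated for 48 hours before percent growth was determined.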 Unmarked numbers belong to inactive results. Activity calls are given as the source filed them. Rule for the calls: active = growth percent below 10; inactive = the rest.

For the compound `CCN1C(=O)N(CC)C2C1NN=c1s/c(=C\c3ccc([N+](=O)[O-])cc3)c(=O)n12` (stereo not given), the growth in the test on NCI-H23 lung was 47%; with NCI-H226 lung, 66.8%; in the test with NCI-H322M lung, 54.6%; in the test with HOP-62 NSCLC, 42.6%; in the test with NCI-H460 lung, 8.23% (active); with HOP-92 NSCLC, 79.2%. Besides, the growth was -0.229% (active) in the test with NCI-H522 lung; 30.4% in the test on A549/ATCC NSCLC; 44.1% in the test on 786-0 renal; 13.3% with COLO 205 colon; 19.9% in the test on DU-145 prostate; 9.56% (active) in the test on K-562 leukemia. For the same compound, the growth is 45.7% in the test on MALME-3M melanoma; 18.5% in the test with MDA-MB-231 breast; 2.89% (active) in the test on RXF 393 renal; 71.5% in the test on SF-268 CNS; 13.2% in the test on SF-295 CNS; -7.87% (active) in the test with SF-539 CNS. Besides, the growth in the test on UACC-257 melanoma is 31.1%; in the test with M14 melanoma, 12%.
Turning to `COc1cccc(NC(=O)c2sc3nc(C)c(C(=O)c4ccccc4)cc3c2N)c1`, the growth in the test on NCI-H23 lung is 101%; in the test on NCI-H226 lung, 93.9%; with NCI-H322M lung, 84.3%; with HOP-62 NSCLC, 89.7%; in the test with NCI-H460 lung it was 61.2%; with HOP-92 NSCLC, 86.9%. In addition, the growth in the test on NCI-H522 lung is 92.5%; in the test with A549/ATCC NSCLC, 35.1%; in the test on 786-0 renal, 89%; in the test on COLO 205 colon, 107%; in the test on DU-145 prostate, 99.9%; in the test on K-562 leukemia, 64.4%. The growth was 81.5% in the test with MALME-3M melanoma; 91.6% in the test on MDA-MB-231 breast; 85.8% in the test with RXF 393 renal; 87.6% in the test with SF-268 CNS; 67.3% in the test on SF-295 CNS; 86.5% with SF-539 CNS. Moreover, the growth with UACC-257 melanoma was 81.5%; in the test with M14 melanoma, 80.6%.
For the compound `COc1ccc(Cn2cc(C(=O)N=Nc3c(O)[nH]c4ccc(Br)cc34)nn2)cc1`, the growth with NCI-H23 lung was 102%; in the test on NCI-H226 lung it was 97.5%; with NCI-H322M lung, 102%; in the test with HOP-62 NSCLC, 111%; in the test on NCI-H460 lung, 111%; with HOP-92 NSCLC, 114%. The growth was 89.1% with NCI-H522 lung; 95.1% in the test with A549/ATCC NSCLC; 99.6% with 786-0 renal; 115% in the test with COLO 205 colon; 93.7% in the test on DU-145 prostate; 88.1% with K-562 leukemia. For the same compound, the growth was -89.9% (active) in the test with MALME-3M melanoma; 108% with MDA-MB-231 breast; 99.8% with RXF 393 renal; 94.1% in the test on SF-268 CNS; 95.8% in the test with SF-295 CNS; 104% with SF-539 CNS. Also, the growth with UACC-257 melanoma was 102%; in the test with M14 melanoma, 111%.
In the case of `CC/C(=C(/c1ccc(Cl)cc1)c1ccc(OCCN2CCCC2)cc1)c1ccccc1`, the growth in the test with NCI-H23 lung was 62%; in the test with NCI-H226 lung it was 93.9%; with NCI-H322M lung it was 93.4%; in the test on HOP-62 NSCLC, 99%; in the test on NCI-H460 lung, 12.3%; in the test on HOP-92 NSCLC, 57.5%. Also, the growth with NCI-H522 lung was 83%; in the test on A549/ATCC NSCLC, 43.5%; with 786-0 renal, 43.6%; with COLO 205 colon, -25.3% (active); with DU-145 prostate it was 80.4%; in the test on K-562 leukemia, 4.31% (active). Also, the growth in the test with MALME-3M melanoma was 68.8%; with MDA-MB-231 breast it was 73.6%; with RXF 393 renal, 55.2%; with SF-268 CNS, 73.3%; with SF-295 CNS it was 79%; in the test with SF-539 CNS, 74.8%. The growth is 74% in the test with UACC-257 melanoma and 37.1% with M14 melanoma.
`O=S(=O)(c1ccc(NCSc2nc3ccccc3s2)cc1)c1ccc(NCSc2nc3ccccc3s2)cc1`: the growth in the test on NCI-H23 lung was 102%; with NCI-H226 lung, 87.8%; in the test with NCI-H322M lung, 103%; with HOP-62 NSCLC, 66.4%; in the test with NCI-H460 lung, 104%; in the test with HOP-92 NSCLC, 70.7%. Also, the growth in the test on NCI-H522 lung is 69.7%; in the test on A549/ATCC NSCLC, 91.1%; in the test on 786-0 renal, 99.6%; in the test with COLO 205 colon, 97.1%; with DU-145 prostate, 106%; in the test with K-562 leukemia, 77.3%. For the same compound, the growth with MALME-3M melanoma is 90.5%; in the test with MDA-MB-231 breast it was 86.4%; in the test with RXF 393 renal, 99.1%; in the test with SF-268 CNS it was 97.5%; in the test with SF-295 CNS, 98.6%; with SF-539 CNS it was 103%. The growth with UACC-257 melanoma was 94.7%; with M14 melanoma, 96.1%.
In the case of `COc1cc2nc3cc([N+](=O)[O-])ccc3c(NCCCNCCO)c2cc1OC`, the growth with NCI-H23 lung is -29.1% (active); in the test on NCI-H226 lung, -39.5% (active); in the test with NCI-H322M lung, -27.7% (active); in the test on HOP-62 NSCLC it was -60.6% (active); in the test with NCI-H460 lung, -39% (active); in the test on HOP-92 NSCLC it was -46.4% (active). Moreover, the growth in the test with NCI-H522 lung was -52% (active); with A549/ATCC NSCLC, -26.6% (active); in the test with 786-0 renal, -39.2% (active); in the test with COLO 205 colon, -76.2% (active); with DU-145 prostate, -31.2% (active); in the test with K-562 leukemia, -19% (active). Besides, the growth is -82.6% (active) in the test on MALME-3M melanoma; -54.5% (active) in the test with MDA-MB-231 breast; -58.8% (active) with RXF 393 renal; -46.8% (active) with SF-268 CNS; -20.7% (active) in the test with SF-295 CNS; -36.2% (active) in the test on SF-539 CNS. Moreover, the growth is -53.4% (active) with UACC-257 melanoma and -66.5% (active) in the test on M14 melanoma.
For `N#C/C(Sc1nc2sc3c(c2c(=O)n1Cc1ccccc1)CCCC3)=C1/SC=C(c2ccc(Cl)cc2)N1c1ccccc1`, the growth in the test on NCI-H23 lung is 86.6%; in the test with NCI-H226 lung it was 106%; in the test with NCI-H322M lung it was 84.5%; in the test with HOP-62 NSCLC, 78.8%; in the test with NCI-H460 lung, 90.6%; with HOP-92 NSCLC it was 68.6%. Further, the growth with NCI-H522 lung was 89.7%; with A549/ATCC NSCLC, 100%; in the test on 786-0 renal, 87.4%; in the test with COLO 205 colon it was 104%; in the test on DU-145 prostate it was 119%; in the test with K-562 leukemia it was 82.5%. Also, the growth is 89.8% in the test on MALME-3M melanoma; 86.4% in the test on MDA-MB-231 breast; 90.9% in the test on RXF 393 renal; 78% with SF-268 CNS; 88.9% in the test with SF-295 CNS; 72.3% in the test with SF-539 CNS. Besides, the growth is 108% in the test on UACC-257 melanoma and 90.5% in the test with M14 melanoma.
Consider `COc1ccc(C(c2cc(OC)c(OC)c(OC)c2)n2cncn2)cc1O` (stereo not given), for which the growth with NCI-H23 lung is 39.9%; in the test on NCI-H226 lung it was 73.4%; in the test with NCI-H322M lung, 51.5%; with HOP-62 NSCLC it was 32.2%; in the test with NCI-H460 lung, 9.82% (active); in the test on HOP-92 NSCLC, 43.9%. Further, the growth was 12.8% in the test with NCI-H522 lung; 18.6% in the test with A549/ATCC NSCLC; 28.1% in the test with 786-0 renal; -1.65% (active) in the test with COLO 205 colon; 19.6% in the test on DU-145 prostate; 8.34% (active) with K-562 leukemia. For the same compound, the growth was 70.2% in the test on MALME-3M melanoma; 43.1% in the test with MDA-MB-231 breast; -13.8% (active) in the test on RXF 393 renal; 48.8% with SF-268 CNS; 2.56% (active) in the test on SF-295 CNS; 9.34% (active) with SF-539 CNS. For the same compound, the growth is 44.4% in the test on UACC-257 melanoma and -1.61% (active) in the test with M14 melanoma.
